Results on 4 compounds are retold here after PubChem BioAssay (EPA / NIEHS).

Several values for one entry are separate records, joined by “and”; a condition that tells them apart may be missing. Equal values may be shown once. Records with an inconclusive call do not appear. More than one record can exist for a structure, and the calls need not agree. Activity calls are given as the source filed them. How the source made its calls, unless noted: active means hit-call score of the fitted dose curve at least 0.9, where 1 is the maximum; inactive means score below 0.9.

Experiment [1] is described as follows: IUF_NPC2c_oligodendrocyte_migration_120hr: Leibniz Research Institute for Environmental Medicine (IUF) 120-hour Neural Progenitor Cell Migration Assay for Oligodendrocyte Migration (NPC2c) (AID 2284297).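 Further: O4-positive oligodendrocyte migration distance divided by radial glia migration distance.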 In outline: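 Using fetal brain neural progenitor spheres differentiating in N2 medium at 37C, compounds were present for 120 h. Oligodendrocyte migration distance, normalized to radial glia migration, was measured from imaged O4 staining.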

A short description of experiment [2]: IUF_NPC2a_radial_glia_migration_120hr: Leibniz Research Institute for Environmental Medicine (IUF) 120-hour Neural Progenitor Cell Migration Assay for Radial Glia Migration (NPC2a) (AID 2284298). In outline: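 Exposure of 0.3 mm primary hNPC spheres runs day 0 to 120 h with a half-volume medium change at day 3. Fixed cells get Hoechst staining; high-content analysis of nuclear positions yields radial glia migration distance per well, compared against DMSO controls.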

Experiment [3] is described as follows: IUF_NPC2a_radial_glia_migration_72hr: Leibniz Research Institute for Environmental Medicine (IUF) 72-hour Neural Progenitor Cell Migration Assay for Radial Glia Migration (NPC2a) (AID 2284299). The procedure, abridged: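 Migration out of plated human neural progenitor spheres is scored at 72 h as the distance in um from the sphere core edge to the edge of the migration area. Values are the mean of four manual measurements per well, normalised to DMSO.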

A short description of experiment [4]: IUF_NPC2b_neuronal_migration_120hr: Leibniz Research Institute for Environmental Medicine (IUF) 120-hour Neural Progenitor Cell Migration Assay for Neuron Migration (NPC2b) (AID 2284300). The procedure, abridged:
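Fetal human NPC spheres migrate on PDL/laminin during 120 h compound treatment; neuronal migration distance, glia-normalized, scored versus DMSO control.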

A short description of experiment [5]: IUF_NPC3_neuronal_differentiation_120hr: Leibniz Research Institute for Environmental Medicine (IUF) 120-hour Neuronal Differentiation Assay (NPC3) (AID 2284301). The procedure, abridged:
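Primary human fetal neural progenitor spheres (GW 16-19, 0.3 mm) plated on poly-D-lysine/laminin in N2 medium, exposed from day 0 for 120 h with half-medium refresh at day 3. TUBB3+ cells as percent of Hoechst nuclei in migration area; DMSO baseline.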

Experiment [6] in a line: IUF_NPC4_neurite_length_120hr: Leibniz Research Institute for Environmental Medicine (IUF) 120-hour Neuronal Morphology Assay for Neurite Length (NPC4) (AID 2284302). The procedure, abridged:
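Human fetal cortex (GW 16-19) neural progenitor spheres, 0.3 mm, were plated on poly-D-lysine/laminin in N2 differentiation medium and exposed from day 0 for 120 h, half-feeding at day 3. Mean TUBB3+ neurite length (µm) came from skeletonized images, relative to DMSO.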

The nature of experiment [7]: IUF_NPC5_oligodendrocyte_differentiation_120hr: Leibniz Research Institute for Environmental Medicine (IUF) 120-hour Oligodendrocyte Differentiation Assay (NPC5) (AID 2284304; active means hit-call score of the fitted dose curve at least 0.9, where 1 is the maximum;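 further: primary human fetal neural progenitor spheres plated to migrate and differentiate; share of O4-positive cells among Hoechst nuclei found by CNN image analysis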). The procedure, abridged:
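After plating on poly-D-lysine/laminin, fetal-derived hNPC spheres differentiated for 120 h at 37C in compound-containing N2 medium, refreshed by half on day 3. O4 immunostaining over Hoechst nuclei in the migration zone gave oligodendrocyte percentage relative to DMSO.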

Experiment [8] in a line: IUF_NPC4_neurite_area_120hr: Leibniz Research Institute for Environmental Medicine (IUF) 120-hour Neuronal Morphology Assay for Neurite Area (NPC4) (AID 2284305; active means hit-call score of the fitted dose curve at least 0.9, where 1 is the maximum). In outline:
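Human fetal cortex-derived neural progenitor spheres (0.3 mm, GW 16-19) plated on poly-D-lysine/laminin in N2 differentiation medium and exposed from day 0 for 120 h across 7 concentrations plus solvent control. Neurite area is mean pixel area per TUBB3-positive neuron via skeletonization, analysed relative to DMSO.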

A short description of experiment [9]: IUF_NPC2-5_cytotoxicity_72hr: Cytotoxicity Assessment at 72 hours in the Leibniz Research Institute for Environmental Medicine (IUF) Neural Progenitor Cell Migration and Differentiation Assay for Cytotoxicity (NPC2-5) (AID 2284306; active means hit-call score of the fitted dose curve at least 0.9, where 1 is the maximum;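 further: LDH release into supernatant measured by resorufin fluorescence marking membrane damage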). In outline: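 Human fetal (GW 16-19) neural progenitor spheres, 0.3 mm, plated on poly-D-lysine/laminin in N2 differentiation medium and exposed from day 0 to 7 concentrations plus solvent control (DMSO ≤0.1%). LDH-dependent resazurin-to-resorufin fluorescence in supernatant at 72 h.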

Read-out in experiment [10]: Monocyte Chemoattractant Protein-1 (MCP1), CCL2 (gene 6347)
The experiment can be described thus: BSK_hDFCGF_MCP1: BioMAP Diversity Plus: hDFCGF Assay for Monocyte Chemoattractant Protein-1 (MCP1) Biomarker Activity (AID 2284285). To be noted: primary human foreskin fibroblasts. The procedure, abridged:
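Human foreskin fibroblasts (hDFCGF system) were exposed to compound and secreted MCP-1 was measured by ELISA after 24 hours. Activity was fitted relative to DMSO. Cytotoxicity was checked by SRB total-protein staining in parallel cultures.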

Read-out in experiment [11]: Intercellular Adhesion Molecule 1 (ICAM1), ICAM1 (gene 3383)
The experiment in a line: BSK_hDFCGF_ICAM1: BioMAP Diversity Plus: hDFCGF Assay for Intercellular Adhesion Molecule 1 (ICAM1) Biomarker Activity (AID 2284287). The settings on record: primary human foreskin fibroblasts. In outline: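 Primary human foreskin fibroblasts (hDFCGF system) dosed with chemical; ICAM-1 quantified by ELISA at 24 h relative to DMSO. Parallel SRB total-protein staining to assess overt cytotoxicity.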

Read-out in experiment [12]: TIMP metallopeptidase inhibitor 2 (TIMP2), TIMP2 (gene 7077)
The experiment can be described thus: BSK_hDFCGF_TIMP2: BioMAP Diversity Plus: hDFCGF Assay for TIMP metallopeptidase inhibitor 2 (TIMP2) Biomarker Activity (AID 2284289). The settings on record: primary human foreskin fibroblasts. The procedure, abridged:
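Primary human foreskin fibroblasts in the hDFCGF system, dosed for 24 h; TIMP-2 level measured by ELISA, fitted in the positive direction against DMSO; cytotoxicity checked in parallel by sulforhodamine B total protein staining.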

Read-out in experiment [13]: Interleukin-1 alpha (IL1a), IL1A (gene 3552)
The experiment in a line: BSK_IMphg_IL1a: BioMAP Diversity Plus: IMphg Assay for Interleukin-1 alpha (IL1a) Biomarker Activity (AID 2284290). The settings on record: primary human endothelial cells with macrophages. The procedure, abridged:
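Human venular endothelial cells co-cultured with macrophages, IMphg system. IL-1α is measured by ELISA 24 h after dosing and fitted in the positive direction against DMSO. Cytotoxicity is assessed by SRB staining of parallel cultures.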

Read-out in experiment [14]: E-selectin (Homo sapiens) (UniProt P16581)
The experiment in a line: BSK_IMphg_ESelectin: BioMAP Diversity Plus: IMphg Assay for Eselectin Biomarker Activity (AID 2284291). To be noted: primary human endothelial cells with macrophages. The procedure, abridged:
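Human venular endothelial cell–macrophage co-culture, E-selectin measured by ELISA 24 h after chemical dosing. Signal fitted in the positive direction against DMSO as negative control and baseline.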

Experiment [15] can be described thus: BSK_IMphg_SRB: Viability Assessment in the BioMAP Diversity Plus: IMphg Assay (AID 2284292).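 Further: measured one day after compound addition.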 To be noted: primary human endothelial cells with macrophages. The procedure, abridged: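 Human venular endothelial cells with macrophages, 24 h after chemical dosing; total protein by 0.1% SRB staining after 10% TCA fixation, read at 560 nm. Positive-direction fitting versus DMSO baseline.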

Read-out in experiment [16]: Macrophage colony-stimulating factor (MCSF), CSF1 (gene 1435)
The experiment can be described thus: BSK_IMphg_MCSF: BioMAP Diversity Plus: IMphg Assay for Macrophage colony-stimulating factor (MCSF) Biomarker Activity (AID 2284293). To be noted: primary human endothelial cells with macrophages. The procedure, abridged:
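Co-culture of human venular endothelial cells and macrophages, 24 hours of chemical exposure. M-CSF quantified by ELISA, with parallel SRB total-protein staining for cytotoxicity; activity fitted relative to DMSO.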

Read-out in experiment [17]: Interleukin-10 (IL10), IL10 (gene 3586)
The experiment in a line: BSK_IMphg_IL10: BioMAP Diversity Plus: IMphg Assay for Interleukin-10 (IL10) Biomarker Activity (AID 2284294). To be noted: primary human endothelial cells with macrophages. In outline:
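Human venular endothelial cells cocultured with macrophages, dosed 24 h; IL-10 measured by ELISA, activity relative to DMSO. Cytotoxicity assessed in parallel cultures by sulforhodamine B total-protein staining.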

Experiment [18] can be described thus: BSK_IMphg_SRB.Mphg: Macrophage Viability Assessment in the BioMAP Diversity Plus: IMphg Assay (AID 2284295). To be noted: primary human endothelial cells with macrophages. The procedure, abridged:
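Venular endothelial cells co-cultured with macrophages, read 24 h after dosing. Total protein measured by 0.1% SRB staining after 10% TCA fixation, absorbance at 560 nm. Fitted in positive direction against DMSO baseline.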

Read-out in experiment [19]: Thrombomodulin, THBD (gene 7056)
The experiment can be described thus: BSK_LPS_Thrombomodulin: BioMAP Diversity Plus: LPS Assay for Thrombomodulin Biomarker Activity (AID 2284296). To be noted: primary human HUVEC with PBMC. The procedure, abridged:
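Human umbilical vein endothelial cells co-cultured with PBMC and stimulated with LPS; cell-surface thrombomodulin measured by ELISA 24 hours after compound. Gain or loss versus DMSO; cytotoxicity checked by SRB staining in parallel cultures.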

Read-out in a further experiment: CD69, CD69 (gene 969)
The experiment in a line: BSK_LPS_CD69: BioMAP Diversity Plus: LPS Assay for CD69 Biomarker Activity (AID 2284303). To be noted: primary human HUVEC with PBMC. The procedure, abridged: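 Human umbilical vein endothelial cells co-cultured with PBMC under LPS stimulation, chemical exposure 24 h; cell-surface CD69 measured by ELISA and fitted in the positive direction versus DMSO.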

Sequence of E-selectin (Homo sapiens) (P16581 whole entry, looked up): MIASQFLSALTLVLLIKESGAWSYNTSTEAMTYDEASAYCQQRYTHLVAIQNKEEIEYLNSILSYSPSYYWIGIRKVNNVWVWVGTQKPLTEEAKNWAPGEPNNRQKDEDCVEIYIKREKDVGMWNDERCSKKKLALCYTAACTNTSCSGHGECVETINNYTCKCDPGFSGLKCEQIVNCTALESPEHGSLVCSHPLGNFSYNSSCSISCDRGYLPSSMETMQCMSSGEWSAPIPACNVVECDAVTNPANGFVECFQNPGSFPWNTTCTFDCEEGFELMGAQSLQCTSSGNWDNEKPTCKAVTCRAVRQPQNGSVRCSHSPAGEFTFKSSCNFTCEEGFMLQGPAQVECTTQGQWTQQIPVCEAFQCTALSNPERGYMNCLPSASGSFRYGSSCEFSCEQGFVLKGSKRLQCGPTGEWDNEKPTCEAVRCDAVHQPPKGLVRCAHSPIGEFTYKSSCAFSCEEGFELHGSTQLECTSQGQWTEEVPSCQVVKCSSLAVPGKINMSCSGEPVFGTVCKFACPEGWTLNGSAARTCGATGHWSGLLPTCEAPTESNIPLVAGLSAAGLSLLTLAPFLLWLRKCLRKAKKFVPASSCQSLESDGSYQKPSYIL

The AC50 is the midpoint of the concentration-response curve, whichever way the signal moves. Regarding `CC(C)c1c(C(=O)Nc2ccccc2)c(-c2ccccc2)c(-c2ccc(F)cc2)n1CC[C@@H](O)C[C@@H](O)CC(=O)O`, the result in experiment [1], in [2], in experiment [3], in experiment [4], in [5] and in [6] was inactive. The call in experiment [7] and in [8] was inactive. Besides, the AC50 in experiment [9] was 2.54 µM (active).
For `O=C(O)C(F)(F)OC(F)(F)C(F)(F)OC(F)(F)C(F)(F)OC(F)(F)C(F)(F)C(F)(F)C(F)(F)F`, the AC50 in [10] is 8.5 µM (active) and 8.66 µM (active); in [11], 19.7 µM (active) and 17.2 µM (active); in experiment [12], 7.91 µM (active) and 7.94 µM (active); in experiment [13], 44.1 µM (active) and 22.4 µM (active); in experiment [14] it was 40.8 µM (active) and 31.9 µM (active); in experiment [15], 53.4 µM (active) and 51.8 µM (active). Also, the AC50 was 53.4 µM (active) and 56.3 µM (active) in experiment [17]; 42.9 µM (active) and 45.1 µM (active) in experiment [18]; 45.8 µM (active) and 44.1 µM (active) in experiment [19]; 39.9 µM (active) and 41.2 µM (active) in the experiment with CD69, CD69 (gene 969). Also, in experiment [16], the outcome was inactive.
In the case of `O=C(CCCN1CCC(O)(c2ccc(Cl)cc2)CC1)c1ccc(F)cc1`, the compound was classed as inactive in experiment [1], in experiment [3], in experiment [4], in experiment [5], in [6] and in experiment [8]. In addition, the call in experiment [9] was inactive. For the same compound, the AC50 in experiment [2] was 15.9 µM (active); in [7], 3.35 µM (active).
As for `O=S(=O)(O)C(F)(F)C(F)(F)C(F)(F)C(F)(F)C(F)(F)C(F)(F)C(F)(F)C(F)(F)C(F)(F)C(F)(F)F`, the AC50 is 10.3 µM (active) in experiment [10]; 13.3 µM (active) in experiment [17]; 668 nM (active) in [18]; 14.6 µM (active) and 3.91 µM (active) with CD69, CD69 (gene 969). The outcome in experiment [10], in experiment [11], in experiment [12], in experiment [13], in experiment [14] and in experiment [15] was inactive. In addition, the result in experiment [16], in experiment [17], in experiment [18] and in experiment [19] was inactive.
